Sequences and labels used below:
B1: 106 (nucleosome)
DNA 1: ATCCTGGAGAATCCCGGTGCCGAGGCCGCTCAATTGGTCGTAGACAGCTCTAGCACCGCTTAAACGCACGTACGCGCTGTCCCCCGCGTTTTAACCGCCAAGGGGATTTCAAGGCCATCTCCAGGCACGTGTCAGATATATACATCCTGTGAT
DNA 2: ATCACAGGATGTATATATCTGACACGTGCCTGGAGATGGCCTTGAAATCCCCTTGGCGGTTAAAACGCGGGGGACAGCGCGTACGTGCGTTTAAGCGGTGCTAGAGCTGTCTACGACCAATTGAGCGGCCTCGGCACCGGGATTCTCCAGGAT
modifications: reconstituted with mouse histones H2A, H2B, H3.3 and H4
B2: 107 (nucleosome)
DNA 1: ATCCTGGAGAATCCCGGTGCCGAGGCCGCTCAATTGGTCGTAGACAGCTCTAGCACCGCTTAAACGCACGTACGCGCTGTCCCCCGCGTTTTAACCGCCAAGGGGATTATCAAGGCCACTCCAGGCACGTGTCAGATATATACATCCTGTGAT
DNA 2: ATCACAGGATGTATATATCTGACACGTGCCTGGAGTGGCCTTGATAATCCCCTTGGCGGTTAAAACGCGGGGGACAGCGCGTACGTGCGTTTAAGCGGTGCTAGAGCTGTCTACGACCAATTGAGCGGCCTCGGCACCGGGATTCTCCAGGAT
modifications: reconstituted with mouse histones H2A, H2B, H3.3 and H4
B3: 111 (nucleosome)
DNA 1: ATCCTGGAGAATCCCGGTGCCGAGGCCGCTCAATTGGTCGTAGACAGCTCTAGCACCGCTTAAACGCACGTACGCGCTGTCCCCCGCGTTTTAACCGCCAAGGGGATTACTCCTCAAGGCCAAGGCACGTGTCAGATATATACATCCTGTGAT
DNA 2: ATCACAGGATGTATATATCTGACACGTGCCTTGGCCTTGAGGAGTAATCCCCTTGGCGGTTAAAACGCGGGGGACAGCGCGTACGTGCGTTTAAGCGGTGCTAGAGCTGTCTACGACCAATTGAGCGGCCTCGGCACCGGGATTCTCCAGGAT
modifications: reconstituted with mouse histones H2A, H2B, H3.3 and H4
B4: 112 (nucleosome)
DNA 1: ATCCTGGAGAATCCCGGTGCCGAGGCCGCTCAATTGGTCGTAGACAGCTCTAGCACCGCTTAAACGCACGTACGCGCTGTCCCCCGCGTTTTAACCGCCAAGGGGATTACTCCCTCAAGGCCAGGCACGTGTCAGATATATACATCCTGTGAT
DNA 2: ATCACAGGATGTATATATCTGACACGTGCCTGGCCTTGAGGGAGTAATCCCCTTGGCGGTTAAAACGCGGGGGACAGCGCGTACGTGCGTTTAAGCGGTGCTAGAGCTGTCTACGACCAATTGAGCGGCCTCGGCACCGGGATTCTCCAGGAT
modifications: reconstituted with mouse histones H2A, H2B, H3.3 and H4
B5: 108 (nucleosome)
DNA 1: ATCCTGGAGAATCCCGGTGCCGAGGCCGCTCAATTGGTCGTAGACAGCTCTAGCACCGCTTAAACGCACGTACGCGCTGTCCCCCGCGTTTTAACCGCCAAGGGGATTACTCAAGGCCATCCAGGCACGTGTCAGATATATACATCCTGTGAT
DNA 2: ATCACAGGATGTATATATCTGACACGTGCCTGGATGGCCTTGAGTAATCCCCTTGGCGGTTAAAACGCGGGGGACAGCGCGTACGTGCGTTTAAGCGGTGCTAGAGCTGTCTACGACCAATTGAGCGGCCTCGGCACCGGGATTCTCCAGGAT
modifications: reconstituted with mouse histones H2A, H2B, H3.3 and H4
B6: 109 (nucleosome)
DNA 1: ATCCTGGAGAATCCCGGTGCCGAGGCCGCTCAATTGGTCGTAGACAGCTCTAGCACCGCTTAAACGCACGTACGCGCTGTCCCCCGCGTTTTAACCGCCAAGGGGATTACTTCAAGGCCACCAGGCACGTGTCAGATATATACATCCTGTGAT
DNA 2: ATCACAGGATGTATATATCTGACACGTGCCTGGTGGCCTTGAAGTAATCCCCTTGGCGGTTAAAACGCGGGGGACAGCGCGTACGTGCGTTTAAGCGGTGCTAGAGCTGTCTACGACCAATTGAGCGGCCTCGGCACCGGGATTCTCCAGGAT
modifications: reconstituted with mouse histones H2A, H2B, H3.3 and H4
B7: 1 (nucleosome)
DNA 1: ATCTCAAGGCCACCCGGTGCCGAGGCCGCTCAATTGGTCGTAGACAGCTCTAGCACCGCTTAAACGCACGTACGCGCTGTCCCCCGCGTTTTAACCGCCAAGGGGATTACTCCCTAGTCTCCAGGCACGTGTCAGATATATACATCCTGTGAT
DNA 2: ATCACAGGATGTATATATCTGACACGTGCCTGGAGACTAGGGAGTAATCCCCTTGGCGGTTAAAACGCGGGGGACAGCGCGTACGTGCGTTTAAGCGGTGCTAGAGCTGTCTACGACCAATTGAGCGGCCTCGGCACCGGGTGGCCTTGAGAT
modifications: reconstituted with mouse histones H2A, H2B, H3.3 and H4
B8: 2 (nucleosome)
DNA 1: ATCCTCAAGGCCACCGGTGCCGAGGCCGCTCAATTGGTCGTAGACAGCTCTAGCACCGCTTAAACGCACGTACGCGCTGTCCCCCGCGTTTTAACCGCCAAGGGGATTACTCCCTAGTCTCCAGGCACGTGTCAGATATATACATCCTGTGAT
DNA 2: ATCACAGGATGTATATATCTGACACGTGCCTGGAGACTAGGGAGTAATCCCCTTGGCGGTTAAAACGCGGGGGACAGCGCGTACGTGCGTTTAAGCGGTGCTAGAGCTGTCTACGACCAATTGAGCGGCCTCGGCACCGGTGGCCTTGAGGAT
modifications: reconstituted with mouse histones H2A, H2B, H3.3 and H4
B9: 102 (nucleosome)
DNA 1: ATCCTGGAGAATCCCGGTGCCGAGGCCGCTCAATTGGTCGTAGACAGCTCTAGCACCGCTTAAACGCACGTACGCGCTGTCCCCCGCGTTTTAACCGCCAAGGGTCAAGGCCACTAGTCTCCAGGCACGTGTCAGATATATACATCCTGTGAT
DNA 2: ATCACAGGATGTATATATCTGACACGTGCCTGGAGACTAGTGGCCTTGACCCTTGGCGGTTAAAACGCGGGGGACAGCGCGTACGTGCGTTTAAGCGGTGCTAGAGCTGTCTACGACCAATTGAGCGGCCTCGGCACCGGGATTCTCCAGGAT
modifications: reconstituted with mouse histones H2A, H2B, H3.3 and H4
B10: 105 (nucleosome)
DNA 1: ATCCTGGAGAATCCCGGTGCCGAGGCCGCTCAATTGGTCGTAGACAGCTCTAGCACCGCTTAAACGCACGTACGCGCTGTCCCCCGCGTTTTAACCGCCAAGGGGATTCAAGGCCAGTCTCCAGGCACGTGTCAGATATATACATCCTGTGAT
DNA 2: ATCACAGGATGTATATATCTGACACGTGCCTGGAGACTGGCCTTGAATCCCCTTGGCGGTTAAAACGCGGGGGACAGCGCGTACGTGCGTTTAAGCGGTGCTAGAGCTGTCTACGACCAATTGAGCGGCCTCGGCACCGGGATTCTCCAGGAT
modifications: reconstituted with mouse histones H2A, H2B, H3.3 and H4
B11: 104 (nucleosome)
DNA 1: ATCCTGGAGAATCCCGGTGCCGAGGCCGCTCAATTGGTCGTAGACAGCTCTAGCACCGCTTAAACGCACGTACGCGCTGTCCCCCGCGTTTTAACCGCCAAGGGGATCAAGGCCAAGTCTCCAGGCACGTGTCAGATATATACATCCTGTGAT
DNA 2: ATCACAGGATGTATATATCTGACACGTGCCTGGAGACTTGGCCTTGATCCCCTTGGCGGTTAAAACGCGGGGGACAGCGCGTACGTGCGTTTAAGCGGTGCTAGAGCTGTCTACGACCAATTGAGCGGCCTCGGCACCGGGATTCTCCAGGAT
modifications: reconstituted with mouse histones H2A, H2B, H3.3 and H4
B12: 103 (nucleosome)
DNA 1: ATCCTGGAGAATCCCGGTGCCGAGGCCGCTCAATTGGTCGTAGACAGCTCTAGCACCGCTTAAACGCACGTACGCGCTGTCCCCCGCGTTTTAACCGCCAAGGGGTCAAGGCCATAGTCTCCAGGCACGTGTCAGATATATACATCCTGTGAT
DNA 2: ATCACAGGATGTATATATCTGACACGTGCCTGGAGACTATGGCCTTGACCCCTTGGCGGTTAAAACGCGGGGGACAGCGCGTACGTGCGTTTAAGCGGTGCTAGAGCTGTCTACGACCAATTGAGCGGCCTCGGCACCGGGATTCTCCAGGAT
modifications: reconstituted with mouse histones H2A, H2B, H3.3 and H4
B13: 110 (nucleosome)
DNA 1: ATCCTGGAGAATCCCGGTGCCGAGGCCGCTCAATTGGTCGTAGACAGCTCTAGCACCGCTTAAACGCACGTACGCGCTGTCCCCCGCGTTTTAACCGCCAAGGGGATTACTCTCAAGGCCACAGGCACGTGTCAGATATATACATCCTGTGAT
DNA 2: ATCACAGGATGTATATATCTGACACGTGCCTGTGGCCTTGAGAGTAATCCCCTTGGCGGTTAAAACGCGGGGGACAGCGCGTACGTGCGTTTAAGCGGTGCTAGAGCTGTCTACGACCAATTGAGCGGCCTCGGCACCGGGATTCTCCAGGAT
modifications: reconstituted with mouse histones H2A, H2B, H3.3 and H4
B14: 12 (nucleosome)
DNA 1: ATCCTGGAGAATCCTCAAGGCCAGGCCGCTCAATTGGTCGTAGACAGCTCTAGCACCGCTTAAACGCACGTACGCGCTGTCCCCCGCGTTTTAACCGCCAAGGGGATTACTCCCTAGTCTCCAGGCACGTGTCAGATATATACATCCTGTGAT
DNA 2: ATCACAGGATGTATATATCTGACACGTGCCTGGAGACTAGGGAGTAATCCCCTTGGCGGTTAAAACGCGGGGGACAGCGCGTACGTGCGTTTAAGCGGTGCTAGAGCTGTCTACGACCAATTGAGCGGCCTGGCCTTGAGGATTCTCCAGGAT
modifications: reconstituted with mouse histones H2A, H2B, H3.3 and H4
B15: 13 (nucleosome)
DNA 1: ATCCTGGAGAATCCCTCAAGGCCAGCCGCTCAATTGGTCGTAGACAGCTCTAGCACCGCTTAAACGCACGTACGCGCTGTCCCCCGCGTTTTAACCGCCAAGGGGATTACTCCCTAGTCTCCAGGCACGTGTCAGATATATACATCCTGTGAT
DNA 2: ATCACAGGATGTATATATCTGACACGTGCCTGGAGACTAGGGAGTAATCCCCTTGGCGGTTAAAACGCGGGGGACAGCGCGTACGTGCGTTTAAGCGGTGCTAGAGCTGTCTACGACCAATTGAGCGGCTGGCCTTGAGGGATTCTCCAGGAT
modifications: reconstituted with mouse histones H2A, H2B, H3.3 and H4

The first assay deals with NR5A2 wild type;histone octamer (Homo sapiens;, UniProt O00482;C0HKE1;Q6ZWY9;P84244;P62806 1-541;2-130;2-126;2-136;2-103, |). The assay can be described thus: SeEN-seq (EMSA of nucleosome library followed by sequencing); 0.8 uM human NR5A2; 20 mM Tris-HCl pH 7.5, 120 mM NaCl, 1 mM MgCl2, 10 uM ZnCl2, 1 mM DTT, 100 ug/ml BSA, room temperature, 30 min; 0.1 uM nucleosome library; high values mean tight binding.
Regarding B1, the binding signal was 1.84 log2 enrichment (bound/unbound, relative to Widom 601).
Still for that read-out and setting: the same measure for B2: 0.733 log2 enrichment (bound/unbound, relative to Widom 601).
Still for that read-out and setting: the same measure for B3: 1.01 log2 enrichment (bound/unbound, relative to Widom 601); for B4: 0.87 log2 enrichment (bound/unbound, relative to Widom 601).
On the same count and under the same terms, the same measure for B5: 0.869 log2 enrichment (bound/unbound, relative to Widom 601).
For the molecule B6, the binding signal was 0.938 log2 enrichment (bound/unbound, relative to Widom 601).
Same read-out and setting: the same measure for B7: 6.41 log2 enrichment (bound/unbound, relative to Widom 601); for B8: 6.87 log2 enrichment (bound/unbound, relative to Widom 601).
The same measure, in the same setting: the same measure for B9: 0.685 log2 enrichment (bound/unbound, relative to Widom 601); for B10: 1.55 log2 enrichment (bound/unbound, relative to Widom 601).
As to B11, the binding signal was 1.03 log2 enrichment (bound/unbound, relative to Widom 601).
Still for that read-out and setting: the same measure for B12: 0.782 log2 enrichment (bound/unbound, relative to Widom 601); for B13: 0.939 log2 enrichment (bound/unbound, relative to Widom 601); for B14: 4.6 log2 enrichment (bound/unbound, relative to Widom 601).
The same measure, in the same setting: the same measure for B15: 4.51 log2 enrichment (bound/unbound, relative to Widom 601).

For another assay, the target named is mouse Nr5a2 wild type;histone octamer (Mus musculus;, UniProt P45448;C0HKE1;Q6ZWY9;P84244;P62806 1-560;2-130;2-126;2-136;2-103, |). The assay can be described thus: SeEN-seq (EMSA of nucleosome library followed by sequencing); 1.2 uM mouse Nr5a2; 20 mM Tris-HCl pH 7.5, 120 mM NaCl, 1 mM MgCl2, 10 uM ZnCl2, 1 mM DTT, 100 ug/ml BSA, room temperature, 30 min; 0.1 uM nucleosome library; high values mean tight binding.
Take B1: the binding signal was 1.23 log2 enrichment (bound/unbound, relative to Widom 601).
The same measure, in the same setting: the same measure for B2: 0.834 log2 enrichment (bound/unbound, relative to Widom 601).
Still for that read-out and setting: the same measure for B3: 1.02 log2 enrichment (bound/unbound, relative to Widom 601); for B4: 0.753 log2 enrichment (bound/unbound, relative to Widom 601).
Turning to B5, the binding signal was 0.815 log2 enrichment (bound/unbound, relative to Widom 601).
Consider B6, for which the binding signal was 0.719 log2 enrichment (bound/unbound, relative to Widom 601).
Regarding B7, the binding signal is 5.85 log2 enrichment (bound/unbound, relative to Widom 601).
As to B8, the binding signal is 5.51 log2 enrichment (bound/unbound, relative to Widom 601).
Same read-out and setting: the same measure for B9: 0.658 log2 enrichment (bound/unbound, relative to Widom 601); for B10: 1.09 log2 enrichment (bound/unbound, relative to Widom 601); for B11: 0.764 log2 enrichment (bound/unbound, relative to Widom 601).
As to B12, the binding signal is 0.764 log2 enrichment (bound/unbound, relative to Widom 601).
As to B13, the binding signal was 0.962 log2 enrichment (bound/unbound, relative to Widom 601).
On the same count and under the same terms, the same measure for B14: 4.25 log2 enrichment (bound/unbound, relative to Widom 601); for B15: 3.55 log2 enrichment (bound/unbound, relative to Widom 601).

The record behind these values is article PMC11102866, “Nucleosome-bound NR5A2 structure reveals pioneer factor mechanism by DNA minor groove anchor competition”.
